Assay results reported in PubChem BioAssay AID624255 (Broad Institute, 2012).
About 4,600 (6%) of roughly 77,000 compounds were called active. Roughly 1% stayed inconclusive and do not appear here.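 The calls were made as follows: active = mean inhibition above about 93%, with at least 55% of replicates each passing it (limit read from the data, passing the limit was not always enough); inconclusive = only one of those two conditions holds; inactive = neither condition holds.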 For the sample, actives were picked, then their nearest neighbours and some compounds at random.

Assay: T. cruzi intracellular proliferation inhibitors, primary screen, cell-based, beta-gal Tulahuen parasites, NIH3T3 host, luminescence (AID 624255)
Details: T. cruzi beta-gal in NIH3T3, GalScreen luminescence, 90 h; at 8.34 µM; stronger effect = higher value

inhibition, inactive:
COCC(=O)N1[C@H](CNC(=O)c2ccccn2)[C@H](c2ccccc2)[C@@H]1CO 26.4%
CN1c2ccc(-c3ccccc3)cc2[C@@H]2[C@@H](CCN2C(=O)c2ccccc2)[C@H]1CO 62.4%
CN1C(=O)c2cc(NC(=O)c3cnccn3)ccc2OC[C@@H]2O[C@H](CC(=O)NC3CCC3)CC[C@@H]21 7.25%
C[C@H]1CN([C@@H](C)CO)C(=O)c2cc(C3=CCCC3)cnc2O[C@@H]1CN(C)C(=O)c1ccccc1 -4.66%
CCCC#Cc1ccc2c(c1)O[C@@H](CN(C)C(=O)CC)[C@@H](C)CN([C@H](C)CO)S2(=O)=O 67%
C[C@@H]1CN([C@H](C)CO)S(=O)(=O)c2ccc(C#CC3CC3)cc2O[C@H]1CN(C)Cc1ccccc1F 81.5%
COc1ccccc1C#Cc1cnc2c(c1)C(=O)N([C@@H](C)CO)C[C@@H](C)[C@H](CN(C)C(=O)CN(C)C)O2 36.2%
C[C@H]1CCCCO[C@@H](CN(C)Cc2ccc(C(F)(F)F)cc2)[C@@H](C)CN([C@@H](C)CO)C(=O)c2cc(NC(=O)Nc3ccccc3)ccc2O1 73.3%
COc1cccc(S(=O)(=O)N(C)C[C@@H]2Oc3cc(C#CCN(C)C)ccc3S(=O)(=O)N([C@@H](C)CO)C[C@@H]2C)c1 91.4%
Cc1cccc(-c2ccc([C@H]3[C@H](CO)N4CCCCN(S(=O)(=O)c5cn(C)cn5)C[C@@H]34)cc2)c1 41.5%
C[C@@H]1CN([C@@H](C)CO)S(=O)(=O)c2ccc(C3=CCCC3)cc2O[C@H]1CN(C)C(=O)CC1CC1 36%
COc1ccc(S(=O)(=O)N[C@H]2C=C[C@@H](CC(=O)O)O[C@@H]2CO)cc1 8.59%
O=S(=O)(NCC[C@H]1CC[C@@H](NS(=O)(=O)c2cccc(Cl)c2)[C@@H](CO)O1)c1cccc(F)c1 11.3%
O=C(C[C@H]1CC[C@H](NC(=O)c2ccc3c(c2)OCO3)[C@H](CO)O1)NCc1ccc(Oc2ccccc2)cc1 -47.4%
O=C(c1cccc(F)c1)N1CCCCN2[C@H](CO)[C@H](c3ccc(C#CC4(O)CCCC4)cc3)[C@H]2C1 88.1%
O=C(c1cccnc1)N1CC[C@@H]2[C@@H](CO)Nc3ccc(-c4ccccc4)cc3[C@@H]21 77.8%
CN1[C@@H]2CN(C(=O)c3ccc(F)cc3)c3ccccc3[C@@H]2[C@@H]1CO -2.39%
COc1ccc(NC(=O)N[C@H]2CC[C@@H](CCNC(=O)c3cc(Cl)cc(Cl)c3)O[C@H]2CO)cc1 -22.3%
OC[C@@H]1[C@@H](c2ccc(-c3ccccc3F)cc2)[C@@H]2CN(Cc3cncnc3)CCCCN12 74.2%
C[C@@H]1CN([C@@H](C)CO)C(=O)c2c(c3ccccc3n2C)-c2ccccc2CO[C@@H]1CN(C)S(=O)(=O)c1ccc(F)cc1 -18%
COc1ccc(NC(=O)Nc2ccc3c(c2)[C@H]2C[C@H](CC(=O)NC4CCCCC4)O[C@H](CO)[C@H]2O3)cc1 -22.1%
C[C@@H]1CN([C@@H](C)CO)S(=O)(=O)c2ccc(C#Cc3cccnc3)cc2O[C@@H]1CN(C)C -8.96%
C[C@H](CO)N1C[C@H](C)[C@H](CN(C)C)Oc2cc(C#CC3CC3)ccc2S1(=O)=O -175%
CNC[C@H]1Oc2cc(C#Cc3ccccn3)ccc2S(=O)(=O)N([C@H](C)CO)C[C@@H]1C 92.5%
CC(=O)N1CCCCN2[C@H](CO)[C@H](c3ccc(-c4ccccc4)cc3)[C@@H]2C1 72.8%
N#Cc1cccc(-c2ccc3c(c2)[C@H]2[C@H](CCN2Cc2ccc4c(c2)OCO4)[C@@H](CO)N3)c1 27.1%
COc1ccc(S(=O)(=O)Nc2ccc3c(c2)C(=O)N([C@@H](C)CO)C[C@H](C)[C@H](CN(C)S(=O)(=O)c2ccc(F)cc2)OCCCC[C@@H](C)O3)cc1 94.5%
COc1cccc(S(=O)(=O)N2CCCCN3[C@H](C2)[C@@H](c2ccc(C4=CCCCC4)cc2)[C@@H]3CO)c1 51.4%
Cc1ccc(S(=O)(=O)N(C)C[C@@H]2OCCCC[C@@H](C)Oc3ccc(NC(=O)C4CCCCC4)cc3C(=O)N([C@H](C)CO)C[C@H]2C)cc1 24%
O=C(CN1CCOCC1)NCC[C@H]1CC[C@@H](NC(=O)Nc2ccc(Cl)cc2)[C@@H](CO)O1 46.9%
C[C@@H]1CCCCO[C@H](CN(C)S(C)(=O)=O)[C@@H](C)CN([C@@H](C)CO)C(=O)c2cc(NC(=O)CCC(F)(F)F)ccc2O1 31.3%
CCNC(=O)Nc1ccc2c(c1)C(=O)N(C)[C@H]1CC[C@@H](CC(=O)N[C@H](C)c3ccccc3)O[C@@H]1CO2 13.7%
C[C@H](O)C#Cc1ccc([C@@H]2[C@H](CO)N3CCCCN(CC4CC4)C[C@@H]23)cc1 8.49%
CCC(=O)N(C)C[C@@H]1Oc2cc(-c3ccccc3OC)ccc2S(=O)(=O)N([C@H](C)CO)C[C@H]1C 52.7%
O=C(Nc1ccc(F)cc1)N1CCCCN2[C@H](CO)[C@H](c3ccc(-c4ccncc4)cc3)[C@@H]2C1 67.2%
CC(C)NC(=O)N(C)C[C@H]1Oc2ncc(C#CC3CCCCC3)cc2C(=O)N([C@H](C)CO)C[C@@H]1C 84.2%
O=C(NCc1ccccc1Cl)[C@H]1[C@H](CO)[C@H]2Cn3c(cccc3=O)[C@H]2N1C(=O)C1CCC1 19.3%
COc1ccc(CN(C)C[C@@H]2Oc3ccc(NC(=O)Nc4cccc5ccccc45)cc3C(=O)N([C@H](C)CO)C[C@H]2C)cc1 74.4%
COc1cccc(NC(=O)N[C@@H]2CC[C@H](CC(=O)NCc3ccccn3)O[C@H]2CO)c1 -39.2%
COc1ccc(S(=O)(=O)Nc2ccc3c(c2)C(=O)N([C@H](C)CO)C[C@@H](C)[C@H](CN(C)Cc2ccccc2)O3)cc1 13.7%
O=C(Nc1ccccc1)N[C@@H]1CC[C@H](CCNS(=O)(=O)c2ccccc2F)O[C@@H]1CO -32.8%
O=C(Nc1ccccc1)[C@@H]1[C@@H](CO)[C@@H]2Cn3c(cccc3=O)[C@@H]2N1C(=O)C1CC1 90.7%
O=S(=O)(N[C@@H]1CC[C@H](CCn2cc(-c3ccccc3F)nn2)O[C@H]1CO)c1ccc(F)cc1 41.8%
C[C@H]1CN([C@@H](C)CO)C(=O)Cc2cc(NS(=O)(=O)c3ccccc3)ccc2O[C@@H]1CN(C)Cc1ccc(C(=O)Nc2ccccc2N)cc1 21.9%
CO[C@H]1CN(C)C(=O)c2cc(NC(=O)Nc3c(C)noc3C)ccc2OC[C@@H](C)N(CCC(F)(F)F)C[C@H]1C 6.32%
CCNC(=O)Nc1ccc2c(c1)C(=O)N(C)[C@H]1CC[C@H](CC(=O)NCC3CCCCC3)O[C@@H]1CO2 25.8%
N#C[C@H]1[C@@H](c2ccc(C3=CCCCC3)cc2)[C@@H](CO)N1C(=O)Cc1ccncc1 57.5%

inhibition, active:
C[C@@H]1CN([C@@H](C)CO)S(=O)(=O)c2ccc(C#CCN(C)C)cc2O[C@H]1CN(C)C(=O)C1CC1 94.7%
C[C@@H]1CN([C@H](C)CO)C(=O)c2cc(NS(=O)(=O)c3cccs3)ccc2O[C@@H](C)CCCCO[C@H]1CN(C)Cc1ccc(C(F)(F)F)cc1 97.6%
N#Cc1ccc(-c2ccc3c(c2)[C@@H]2[C@@H](CCN2C(=O)Cc2ccncc2)[C@@H](CO)N3)cc1 108%
N#C[C@@H]1[C@@H](c2ccc(C#Cc3cccc(F)c3)cc2)[C@@H](CO)N1C(=O)C1CCC1 101%
C[C@H](CO)N1C[C@H](C)[C@H](CN(C)C(=O)Nc2ccc(F)cc2)Oc2ncc(-c3cc4ccccc4o3)cc2C1=O 119%
CCCC#Cc1ccc2c(c1)O[C@H](CN(C)C(=O)CC)[C@@H](C)CN([C@H](C)CO)S2(=O)=O 94.9%
CCc1cnc(N2[C@H](C#N)[C@H](c3ccc(C4=CCCC4)cc3)[C@@H]2CO)s1 101%
C[C@@H]1CN([C@H](C)CO)S(=O)(=O)c2ccc(C#CC3CCCC3)cc2O[C@@H]1CN(C)Cc1cccnc1 118%
Cc1ccc(S(=O)(=O)N2C[C@@H](O)COC[C@@H]3O[C@H](CC(=O)NCc4ccc(Cl)c(Cl)c4)CC[C@H]32)cc1 97.5%
CC(=O)N(C)C[C@@H]1[C@@H](c2ccc(-c3ccccc3F)cc2)[C@@H](CO)N1C(C)=O 113%
Cc1noc(C)c1S(=O)(=O)Nc1ccc2c(c1)C(=O)N([C@@H](C)CO)C[C@H](C)[C@@H](CN(C)C(=O)Nc1cccc3ccccc13)OCCCC[C@H](C)O2 104%
